# From PubChem BioAssay
# Calls of active or inactive are those of the source. Unless noted, no rule for the calls is given here.
# What was measured:
# [1] = liver-stage malaria parasite load reduction – cell-based, known kinase inhibitor set, luminescence, hepatoma host viability (AID 624392); conditions: Plasmodium liver stage in hepatoma cells, luciferase luminescence, concentration not given here; liver cell % of control: measured here: host liver cell viability; parasite % of control: stronger effect = lower value;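 also: infected cells incubated roughly two days before readout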
# [2] = altered dexamethasone sensitivity, NF-kB reporter, cell-based, luciferase, IL-1B stimulus (AID 624486); conditions: IL-1B + dexamethasone, luminescence; percent of negative control (+Dex): actives lie on both sides, concentration not given here; z-score: measured here: IL-1B alone, no Dex;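 as to percent of negative control (+Dex): 100% = mean signal of vehicle control wells on the plate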
# [3] = C. elegans survival during P. aeruginosa infection – whole organism (AID 651566);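 also: tested at 14 µM; sign flipped so higher z means a lower ratio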; conditions: C. elegans killed by P. aeruginosa, survival ratio
# [4] = pro-inflammatory signaling induction in mouse macrophages – cell-based, murine, luminescence (AID 652131); conditions: murine macrophage pro-inflammatory reporter, stronger effect = higher value
# [5] = inducers of IRF3 signaling, differentiated THP-1 – cell-based, PMA-stimulated THP-1, luminescence (AID 1053176); conditions: PMA-differentiated THP-1, IRF3 reporter luminescence; stronger effect = higher value
# [6] = MELAS cybrid and Rieske KO viability enhancers – cell-based, MELAS cybrids, Rieske KO mouse fibroblasts, CellTiter-Glo, primary screen (AID 1508586;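 active = mean z-score across replicates of 1.96 or higher in either the MELAS or the Rieske mutant cell line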;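 also: z relative to plate mean and SD of compound and empty wells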); conditions: low glucose
# [7] = Wnt pathway potentiators raising nuclear beta-catenin – imaging, WNT3A-conditioned medium, mouse C2C12, NPC library, primary screen (AID 1117326; in the data active = nuclear beta-catenin stimulation mostly above about 4.2%, no sharp cut-off; inactive = mostly below about 10%); conditions: stronger effect = higher value
# [8] = stimulators of insulin release from INS-1E, primary screen, cell-based, 5 mM glucose, NPC library (AID 1117329;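 active = compound raises insulin release from rat beta cells at 5 mM glucose, no numeric limit stated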); conditions: rat INS-1E insulin secretion, at 10 µM, stronger effect = higher value
# [9] = growth inhibition of GSK3B-pretreated HCT116 cells – cell-based, CellTiter-Glo, 0.2 to 20 µM (AID 1117336;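 active = compounds lowering colon cancer cell viability after pretreatment blocking the GSK3B kinase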); conditions: HCT116 viability after GSK3B inhibitor, at 20 µM, stronger effect = higher value
# [10] = inhibition of endothelial tube formation, primary screen, imaging, VEGF stimulated, CD31 staining, tube area, NPC library (AID 1117340;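 active = compound that reduces growth-factor-driven endothelial tube area in a mixed cell culture, no cutoff stated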); conditions: VEGF-stimulated ADSC/ECFC co-culture, at 10 µM, stronger effect = higher value
# [11] = GLP1 release stimulators, primary, NCI-H716, NPC library (AID 1117341;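 active = compound raises GLP1 secretion from the human gut endocrine cells, with no numeric limit stated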); conditions: NCI-H716 cells, at 10 µM, stronger effect = higher value
# [12] = HCT116 colon cancer cell growth inhibition, primary screen, CellTiter-Glo luminescence, NPC library (AID 1117342;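 active = compounds that lower survival of HCT116 colon cancer cells in the luminescence readout, no numeric limit stated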); conditions: at 20 µM (top of the series)
# [13] = reduced SW480 viability measured with CellTiter-Glo, NPC library, primary (AID 1117343;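 active = compounds that lower viability of the colon cancer cells in the luminescence readout, with no numeric limit stated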); conditions: CellTiter-Glo luminescence; at 20 µM (top of the series)
# [14] = NPC library primary testing for decreased DLD-1 cell viability via CellTiter-Glo (AID 1117346;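 active = compounds that lower survival of DLD-1 colon cancer cells in the luminescence readout, no cutoff given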); conditions: DLD-1 viability, CellTiter-Glo luminescence; at 20 µM (top of the series)
# [15] = MELAS cybrid survival, CellTiter-Glo 48 h, stronger effect = higher value
# [16] = Rieske KO mouse fibroblast survival, CellTiter-Glo 72 h
structure (smiles),measurement,setting,value
O=C1NC(=O)C(c2ccccc2Cl)=C1Nc1cc(Cl)c(O)c(Cl)c1,liver cell % of control,[1],90.9%
same,parasite % of control,[1],128% (inactive)
same,percent of negative control (+Dex),[2],95.5% (inactive)
same,z-score,[2],0.49
same,z-score,[3],-0.07 (inactive)
same,z-score,[4],0.319 (inactive)
same,fraction signal,[5],-0.002 (inactive)
same,z-score,[6]; [15],-0.0492 (inactive)
same,z-score,[6]; [16],-0.159
CN1CC(O)c2cc(N=NC(N)=O)c(O)cc21 (centres undefined),nuclear beta-catenin stimulation,[7]; at 10 µM,1.3% (inactive)
same,nuclear beta-catenin stimulation,"[7]; stimulation, at 2 µM",1.3%
same,insulin secretion stimulation,[8],-1.7% (inactive)
same,viability decrease,[9],2% (inactive)
same,tube area decrease,[10],-33% (inactive)
same,GLP1 secretion stimulation,[11],2.9% (inactive)
same,inhibition of viability,[12],-4.6% (inactive)
same,viability decrease (inhibition),[13],4.9% (inactive)
same,viability decrease (inhibition),[14],2.4% (inactive)
CS(=O)(=O)c1ccc(Oc2nccc(-c3c(-c4ccc(F)cc4)ncn3C3CCNCC3)n2)cc1,liver cell % of control,[1],78.7%
same,parasite % of control,[1],128% (inactive)
same,percent of negative control (+Dex),[2],92% (inactive)
same,z-score,[2],0.015
same,z-score,[3],-0.505 (inactive)
same,z-score,[4],-0.16 (inactive)
same,fraction signal,[5],-0.008 (inactive)
same,z-score,[6]; [15],-0.0537 (inactive)
same,z-score,[6]; [16],-0.376
Cc1ccc(NC(=O)c2ccnc(N3CCOCC3)c2)cc1-c1ccc(C(=O)NCC2CC2)cc1,liver cell % of control,[1],100%
same,parasite % of control,[1],95.1% (inactive)
same,percent of negative control (+Dex),[2],102% (inactive)
same,z-score,[2],1.12
same,z-score,[3],0.01 (inactive)
same,z-score,[4],-0.216 (inactive)
same,fraction signal,[5],-0.0075 (inactive)
same,z-score,[6]; [15],-0.365 (inactive)
same,z-score,[6]; [16],-0.395
Fc1ccc(-c2ncn(C3CCNCC3)c2-c2ccnc(Oc3ccc(F)c(F)c3)n2)cc1,liver cell % of control,[1],83%
same,parasite % of control,[1],166% (inactive)
same,percent of negative control (+Dex),[2],106% (inactive)
same,z-score,[2],1.34
same,z-score,[3],0.595 (inactive)
same,z-score,[4],0.167 (inactive)
same,fraction signal,[5],0.003 (inactive)
same,z-score,[6]; [15],-0.134 (inactive)
same,z-score,[6]; [16],-0.514
O=C(O)c1ccc(Oc2nccc(-c3c(-c4ccc(F)cc4)ncn3C3CCNCC3)n2)cc1,liver cell % of control,[1],104%
same,parasite % of control,[1],117% (inactive)
same,percent of negative control (+Dex),[2],97% (inactive)
same,z-score,[2],-0.04
same,z-score,[3],-0.625 (inactive)
same,z-score,[4],0.424 (inactive)
same,fraction signal,[5],0.0015 (inactive)
same,z-score,[6]; [15],-0.0801 (inactive)
same,z-score,[6]; [16],-0.396
CCCCCCCCCCCC(=O)[O][Sn]([CH2]CCC)([CH2]CCC)[O]C(=O)CCCCCCCCCCC,nuclear beta-catenin stimulation,[7]; at 10 µM,75.9% (active)
same,nuclear beta-catenin stimulation,"[7]; stimulation, at 2 µM",7.2%
same,insulin secretion stimulation,[8],0% (inactive)
same,viability decrease,[9],-72% (inactive)
same,tube area decrease,[10],94.7% (active)
same,GLP1 secretion stimulation,[11],49% (active)
same,inhibition of viability,[12],5.07% (inactive)
same,viability decrease (inhibition),[13],133% (active)
same,viability decrease (inhibition),[14],101% (active)
O=C1NC(=O)C(c2cccc([N+](=O)[O-])c2)=C1Nc1cc(Cl)c(O)c(Cl)c1,liver cell % of control,[1],108%
same,parasite % of control,[1],92.3% (inactive)
same,percent of negative control (+Dex),[2],80.5% (inactive)
same,z-score,[2],-0.485
same,z-score,[3],0.045 (inactive)
same,z-score,[4],0.634 (inactive)
same,fraction signal,[5],-0.003 (inactive)
same,z-score,[6]; [15],-0.803 (inactive)
same,z-score,[6]; [16],-0.48
Cc1[nH]nc2c1N=C(c1ccccc1Cl)c1cc([N+](=O)[O-])ccc1N2,liver cell % of control,[1],92.3%
same,parasite % of control,[1],32.5% (inactive)
same,percent of negative control (+Dex),[2],104% (inactive)
same,z-score,[2],-1.15
same,fraction signal,[5],-0.0135 (inactive)
O=C(/C=C/c1ccccc1)NCCO,nuclear beta-catenin stimulation,[7]; at 10 µM,1.1% (inactive)
same,nuclear beta-catenin stimulation,"[7]; stimulation, at 2 µM",1.4%
same,insulin secretion stimulation,[8],-2.3% (inactive)
same,viability decrease,[9],-9.8% (inactive)
same,tube area decrease,[10],26.7% (inactive)
same,GLP1 secretion stimulation,[11],-1.5% (inactive)
same,inhibition of viability,[12],12.9% (inactive)
same,viability decrease (inhibition),[13],-3.5% (inactive)
same,viability decrease (inhibition),[14],-16.4% (inactive)
O=S1CCN(Cc2ccc(-c3ccc4ncnc(Nc5ccc(OCc6cccc(F)c6)c(Cl)c5)c4c3)o2)CC1,liver cell % of control,[1],103%
same,parasite % of control,[1],99.6% (inactive)
same,percent of negative control (+Dex),[2],74.5% (inactive)
same,z-score,[2],-1.72
same,z-score,[3],-0.375 (inactive)
same,z-score,[4],13.5 (active)
same,fraction signal,[5],-0.007 (inactive)
same,z-score,[6]; [15],0.445 (inactive)
same,z-score,[6]; [16],-0.225
CC(C)C[C@@H]1[C@H](c2ccccc2)OC(=O)N1CCCN1CCCCCC1,nuclear beta-catenin stimulation,[7]; at 10 µM,1.3% (inactive)
same,nuclear beta-catenin stimulation,"[7]; stimulation, at 2 µM",1.6%
same,insulin secretion stimulation,[8],15% (inactive)
same,viability decrease,[9],21.1% (inactive)
same,tube area decrease,[10],8% (inactive)
same,GLP1 secretion stimulation,[11],5.9% (inactive)
same,inhibition of viability,[12],56.3% (active)
same,viability decrease (inhibition),[13],19.9% (inactive)
same,viability decrease (inhibition),[14],18.3% (inactive)
